# Measured values from PubChem BioAssay (NCI).
# The panel holds about 79,000 compounds, 15% with a hit somewhere; the sample as a whole holds those more often. Unmarked numbers belong to inactive results. Activity calls are given as the source filed them. No stated cut-off is given here; in the data, active means growth inhibition above about 70%; inactive means the rest.
# Assay: NCI Yeast Anticancer Drug Screen. Data for the mec2-1 strain (AID 157)
# Details: S. cerevisiae mec2-1 strain, at 50.0 µM, hits give high values
# Method in brief: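 Using mec2-1 yeast: add compound, measure growth, express inhibition versus vehicle-treated cultures.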
row,SMILES,growth inhibition
1,CCSC(OC(C)=O)C(Nc1ccc([N+](=O)[O-])cc1[N+](=O)[O-])C(OC(C)=O)C(OC(C)=O)C(COC(C)=O)OC(C)=O (configuration not stated),10.8%
2,O=C1NC2Cc3ccccc3C(C2)O1 (configuration not stated),-0.9%
3,Fc1ccc2c(c1)Nc1ccccc1S2,-1.95%
4,CNc1ccc(Br)cc1[N+](=O)[O-],-22.7%
5,NCCS/C=C/C(=O)Oc1ccc(Br)cc1,0.85%
6,Cc1nn2c(-c3ccccc3)cnnc2c1-c1ccccc1,-21.1%
7,CCCCCCCCCCCCCCSc1ccc2ccccc2c1,9.3%
8,CC(C(=O)O)/C(=C\c1ccc2c(c1)OCO2)C(=O)O (configuration not stated),11.3%
9,O=C(O)CC(NC(=O)C(CC(=O)OCc1ccccc1)NC(=O)OCc1ccccc1)C(=O)OCc1ccccc1 (configuration not stated),20.6%
10,C=C(C)C1CCC2(C)CC3C(=C)CC(O)C(O)C3(C)CCC12 (configuration not stated),88.8% (active)
11,O=c1ccn(Cc2ccccc2)c(=O)[nH]1,-10.3%
12,Oc1cc(CN2CCOCCOCCOCCOCC2)c(O)cc1CN1CCOCCOCCOCCOCC1,-11.8%
13,O=c1[nH]c(=O)c2ncn(-c3ccc(Cl)cc3)c2[nH]1,-20.9%
14,OC(c1ccc(Cl)cc1)c1nc2ccccc2[nH]1 (configuration not stated),18.4%
15,COc1cc(OC)c2nccc(NCCCN(C)C)c2c1[N+](=O)[O-],-22.4%
16,CSc1n[nH]c(NC(=O)c2ccccc2Cl)n1,0.45%
17,C1CCC(C(CCCCC(C2CCCCC2)C2CCCCC2)C2CCCCC2)CC1,-3.8%
